The results in this text go back to PubChem BioAssay.

SMILES strings stand for the structures. Records with an inconclusive call do not appear. Calls of active or inactive are those of the source.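 How the source made its calls, unless noted: active means growth inhibition above 25% in both replicates, a cutoff set 3 SD above the mean; inconclusive means above 25% in only one replicate; inactive means the rest.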

Test [1] can be described thus: reducers of endogenous Her2 protein level, primary screen, SKBR3 breast tumor cells, AlphaScreen, ATP viability (AID 461;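 active means Her2 level under about 52% in both replicate screens, with viability over 70% of control, limit read from the data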;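 on Her2 level: lower value means less Her2 protein in the cells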;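 on viability: percent of carrier control wells set as 100% viability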). The following applies: 18-24 h, measured here: SKBR3 viability, ATP luminescence, at 10 µM.
In test [2] the target is Receptor tyrosine-protein kinase erbB-2 (Homo sapiens) (UniProt P04626). The description is as above. The following applies: 18-24 h, at 10 µM, stronger effect = lower value.
Test [3] can be described thus: SK-BR-3 cell growth inhibitors, pilot screen, 24 h, human (AID 572;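 active means viability at or below 10% of carrier control in both of two separate runs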;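 further: compound exposure lasted between 18 and 24 h rather than exactly 24 h; 100% = carrier-treated control wells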). The following applies: SK-BR-3 viability, CellTiter-Glo luminescence, at 10 µM, stronger effect = lower value.
The nature of test [4]: HUVEC growth inhibition – cell-based, human, primary screen (AID 575;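 active means viability at or below 30% in both replicate assays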;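 further: 100% = median of untreated cell wells with 0.1% DMSO on each plate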). The settings on record: HUVEC proliferation, CellTiter-Glo luminescence, 72 h; at 10 µM; stronger effect = lower value. On the technique in general: Cellular ATP, detected with luciferase, serves as a proxy for viable cell number.
The nature of test [5]: growth inhibitors of H69AR lung tumor, primary screen, human, duplicate replicates (AID 580;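 active means viability at or under a set limit in both replicates, limit being median viability minus 3 SD, cut at about 48% in these data, passing the limit was not always enough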;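 further: 100% = mean luminescence of untreated wells and 0% = no signal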). The following applies: H69AR lung tumor cells viability, ATP luminescence, 72 h; at 10 µM; stronger effect = lower value.
Test [6] in a line: reversal of MRP1-mediated doxorubicin resistance, pilot screen, H69AR cells, doxorubicin co-treatment (AID 601;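 active means viability loss from added drug above about 55%, and viability with drug at most 40%, in both replicates, limit read from the data, passing the limit was not always enough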). The following applies: CellTiter-Glo, 72 h, at 10 µM; for differential viability (reversal): stronger effect = higher value.
The nature of test [7]: 384-well plate pilot, post-Golgi transport modulator project, inhibition of yeast transport mutant growth (AID 636; in the data active means inhibition above about 31%). The following applies: absorbance 615 nm, about 18 h, stronger effect = higher value.
The nature of test [8]: growth suppression of yeast trafficking mutant, preliminary HTS, modulators of trafficking downstream of Golgi apparatus project, 1536-format plate, OD 615 nm (AID 637; in the data active means inhibition above about 30%). The settings on record: yeast transport mutant growth, absorbance 615 nm, 18 h; stronger effect = higher value.
The nature of test [9]: OD615 S. cerevisiae growth inhibition, permissive medium, pilot counter-assay, permissive growth control for S. cerevisiae lifespan shortening project (AID 705). The following applies: OD615, 24 h, at 10 µM, stronger effect = higher value.
Test [10] in a line: Restrictive medium S. cerevisiae growth inhibition, OD615, pilot screen of yeast lifespan reduction project, restrictive growth control (AID 706;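 active means growth inhibition above a set limit, 3 SD over mean compound inhibition, in both replicates, cut at about 43% in these data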;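 further: modified DeaD lifespan yeast strain shifted to restrictive glucose medium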). The following applies: OD615, 48 h, at 10 µM, stronger effect = higher value.
Test [11] can be described thus: viability gain of MRP-1-high H69AR cells under doxorubicin, pilot screen, MRP-1 activator project, CellTiter-Glo, duplicate (AID 807;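 active means viability increase at or above a cutoff of the median across tested compounds plus 3 SD, cut at about 8.5% in these data, passing the limit was not always enough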;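 further: compound pretreatment 18-22 h then 72 h combined with doxorubicin; 0% = doxorubicin alone and 100% = vehicle without doxorubicin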). The settings on record: H69AR viability with doxorubicin, CellTiter-Glo luminescence; at 10 µM; stronger effect = higher value.
Test [12] in a line: growth suppression of beta-catenin knockout HCT116, pilot screen, human colon tumor cells (AID 823;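 active means cell viability at or below a set limit in both duplicate runs, the limit being the all-compound median minus 4 SD, cut at about 23% in these data, passing the limit was not always enough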;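 further: 0% = wells killed by 20 µM Hyamine and 100% = untreated DMSO cell wells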). The following applies: CellTiter-Glo, 60 h, at 10 µM, stronger effect = lower value.
A short description of test [13]: growth suppression of PTEN-deleted HCT116, pilot screen, cell-based, HCT116 clonal line, CellTiter-Glo (AID 824;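 active means viability at or below 27.92% in each of two runs, the all-compound median minus 4 SD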;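 further: 0% = 20 µM Hyamine control and 100% = vehicle cell control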). The settings on record: 60 h, at 10 µM, stronger effect = lower value.
Test [14] can be described thus: inhibitors of the yeast RAM network, pilot screen, dse1pr::URA3 reporter, 5-FOA selection (AID 869;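 active means inhibition over a set limit, the all-compound mean plus 3 SD, in both replicate runs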;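 further: 0% = DMSO wells with no growth and 100% = 10 µM 1-NA-PP1 with full growth; RAM network block rescues cells from 5-FOA so hits raise OD615 growth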). The following applies: S. cerevisiae dse1pr::URA3 5-FOA growth, OD615, 2 d; at 10 µM; stronger effect = higher value; strain carries analog-sensitive mutant Cbk1 kinase.
Test [15] is described as follows: RAM signaling pathway blockade in yeast – S. cerevisiae, Pdr1DBD-CYC8 efflux-inhibited sensitized strain, primary screen (AID 1298;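 active means RAM network inhibition above 8.4% in each of two replicates, 3 SD over the compound average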;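 further: 0% = DMSO untreated cells without growth and 100% = 10 µM 1-NA-PP1 full growth; higher means more yeast growth rescued from 5-FOA killing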). The following applies: S. cerevisiae cbk1-as DSE1-URA3 strain, 5-FOA growth OD615, 2 d; at 50 µM; stronger effect = higher value.
The mark [16] stands for this setting: H69AR cells + 2 uM doxorubicin, measured here: viability with 2 uM doxorubicin, stronger effect = lower value.
The mark [17] stands for this setting: H69AR cells, compound alone cytotoxicity.

Sequence of Receptor tyrosine-protein kinase erbB-2 (Homo sapiens) (P04626 whole entry, looked up): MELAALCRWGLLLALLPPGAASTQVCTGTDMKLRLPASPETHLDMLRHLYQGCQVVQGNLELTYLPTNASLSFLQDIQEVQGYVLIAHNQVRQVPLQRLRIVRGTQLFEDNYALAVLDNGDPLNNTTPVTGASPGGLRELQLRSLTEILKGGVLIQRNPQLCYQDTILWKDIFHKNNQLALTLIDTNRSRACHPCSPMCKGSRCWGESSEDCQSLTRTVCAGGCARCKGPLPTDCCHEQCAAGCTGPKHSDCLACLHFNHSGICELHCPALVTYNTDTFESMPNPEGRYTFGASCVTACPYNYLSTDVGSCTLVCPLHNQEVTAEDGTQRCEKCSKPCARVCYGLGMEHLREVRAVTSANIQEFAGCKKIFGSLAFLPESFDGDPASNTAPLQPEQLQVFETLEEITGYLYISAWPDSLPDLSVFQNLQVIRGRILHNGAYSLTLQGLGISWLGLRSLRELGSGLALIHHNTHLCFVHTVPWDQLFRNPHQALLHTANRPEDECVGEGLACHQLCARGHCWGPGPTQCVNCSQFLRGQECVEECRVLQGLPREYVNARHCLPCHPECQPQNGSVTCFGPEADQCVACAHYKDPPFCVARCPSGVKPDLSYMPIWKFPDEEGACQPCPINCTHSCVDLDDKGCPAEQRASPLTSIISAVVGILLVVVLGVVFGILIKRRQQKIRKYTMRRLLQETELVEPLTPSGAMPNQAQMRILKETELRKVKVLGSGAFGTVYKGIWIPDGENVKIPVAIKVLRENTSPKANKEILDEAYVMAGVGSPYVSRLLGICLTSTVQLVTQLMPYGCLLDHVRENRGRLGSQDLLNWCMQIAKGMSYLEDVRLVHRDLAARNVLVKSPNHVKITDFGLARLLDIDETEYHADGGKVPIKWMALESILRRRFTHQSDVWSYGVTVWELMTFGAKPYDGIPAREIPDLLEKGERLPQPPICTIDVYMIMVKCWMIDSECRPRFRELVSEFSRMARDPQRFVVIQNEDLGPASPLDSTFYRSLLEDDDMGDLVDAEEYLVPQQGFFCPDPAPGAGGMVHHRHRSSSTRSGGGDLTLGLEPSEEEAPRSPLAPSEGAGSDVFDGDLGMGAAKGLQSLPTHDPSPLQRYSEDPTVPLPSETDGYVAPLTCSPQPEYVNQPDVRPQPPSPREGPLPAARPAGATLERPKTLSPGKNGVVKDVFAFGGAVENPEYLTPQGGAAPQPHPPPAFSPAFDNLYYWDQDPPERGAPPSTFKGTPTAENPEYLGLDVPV

For the molecule `COC(=O)c1ccc(-n2nnnc2SCc2nn[nH]n2)cc1`, the viability in test [1] was 77%; in test [3], 77% (inactive); in test [4], 107% (inactive); in test [5], 114% (inactive); in test [6] (setting [16]), 91.7%; in test [6] (setting [17]), 114%. Further, the viability was 106% (inactive) in test [12] and 100% (inactive) in test [13]. For the same molecule, the Her2 level in [2] was 135% (inactive). The differential viability (reversal) in [6] (H69AR cells + 2 uM doxorubicin) was 21.8% (inactive). In addition, the results for the inhibition in [7], in [8] and in test [14] were 3.21% (inactive), -5.5% (inactive) and 0.965% (inactive), respectively. Besides, the growth inhibition is -0.675% (inactive) in [9] and 25.4% (inactive) in test [10]. The viability increase in test [11] was 0.27% (inactive). In addition, the RAM network inhibition in test [15] was -1.09% (inactive).
`CCn1c(SCC(=O)Nc2cc(C)ccc2C)nc2c(c1=O)SC(C)C2` (stereo not given): the viability is 90.5% in test [1]; 90.5% (inactive) in [3]; 74% (inactive) in test [4]; 83.1% (inactive) in [5]; 67.8% in test [6] (setting [16]); 83.1% in test [6] (setting [17]). In addition, the viability in [12] was 93.6% (inactive); in [13] it was 91.5% (inactive). The Her2 level in [2] is 116% (inactive). The differential viability (reversal) in test [6] (H69AR cells + 2 uM doxorubicin) is 15.4% (inactive). The results for the inhibition in [7], in test [8] and in test [14] were -1.73% (inactive), -0.5% (inactive) and 1.16% (inactive), respectively. For the same molecule, the growth inhibition in test [9] is -9.3% (inactive); in [10] it was -6.79% (inactive). For the same molecule, the viability increase in [11] is -4.15% (inactive). Further, the RAM network inhibition in test [15] was 4.64% (inactive).
Regarding `CCc1cc2c(=O)c(-c3nc4ccccc4[nH]3)coc2c(CN2CCC(C)CC2)c1O`, the viability in test [1] was 96%; in [3], 96% (inactive); in test [4], 99.1% (inactive); in test [5], 82.6% (inactive); in test [6] (setting [16]) it was 82%; in [6] (setting [17]), 82.6%. Further, the viability was 92.3% (inactive) in [12] and 85.6% (inactive) in test [13]. In addition, in test [2], the Her2 level was 116% (inactive). Besides, the differential viability (reversal) in test [6] (H69AR cells + 2 uM doxorubicin) is 0.66% (inactive). The inhibition in [7] is -1.03% (inactive); in [8], 1.83% (inactive); in test [14], -0.2% (inactive). Besides, the growth inhibition in test [9] is 6.25% (inactive); in test [10], 18.5% (inactive). In test [11], the viability increase is -2.14% (inactive). The RAM network inhibition in [15] is -2.41% (inactive).
For the molecule `COCCCNC(=O)CC1Oc2ccccc2NC1=O` (stereo not given), the viability in test [1] was 86.5%; in test [3], 86.5% (inactive); in [4], 111% (inactive); in test [5], 83.3% (inactive); in test [6] (setting [16]) it was 88.7%; in test [6] (setting [17]) it was 83.3%. The viability in test [12] is 97.6% (inactive); in [13], 102% (inactive). Besides, in test [2], the Her2 level is 100% (inactive). For the same molecule, the differential viability (reversal) in test [6] (H69AR cells + 2 uM doxorubicin) was -5.41% (inactive). Further, the inhibition in test [7] is -5.73% (inactive); in [8], -2.83% (inactive); in [14] it was 1.65% (inactive). For the same molecule, the growth inhibition was -2.61% (inactive) in [9] and -1.36% (inactive) in test [10]. In addition, the viability increase in test [11] was 0.06% (inactive). In [15], the RAM network inhibition is 2.25% (inactive).
On to `COc1cccc(C2CC(c3ccc(F)cc3)Nc3nc(N)nn32)c1` (stereo not given), for which the viability is 100% in test [1]; 100% (inactive) in [3]; 99.9% (inactive) in [4]; 103% (inactive) in test [5]; 99.9% in [6] (setting [16]); 103% in test [6] (setting [17]). For the same molecule, the results for the viability in [12] and in [13] were 102% (inactive) and 95.5% (inactive), respectively. Moreover, in test [2], the Her2 level was 106% (inactive). Also, in test [6] (H69AR cells + 2 uM doxorubicin), the differential viability (reversal) was 3.04% (inactive). The inhibition in test [7] is -2.67% (inactive); in test [8], 14.9% (inactive); in test [14], 0.725% (inactive). Also, the growth inhibition in test [9] was -3.78% (inactive); in test [10], 4.35% (inactive). In addition, the viability increase in [11] was -0.39% (inactive). For the same molecule, the RAM network inhibition in test [15] is 5.03% (inactive).

The viability is a read-out of living cells in per cent, often relative to untreated cells. In general, inhibition refers to the relative decrease from the control value, in per cent.
